For some assays here: Results with a measured potency or affinity are listed apart.
Key:
Design in all cases: scale not given: direction of the effect not stated beside the values
[1] = target: Protein translocase subunit SecA (Escherichia coli (strain K12)) (UniProt P10408); assay: Assay to Identify E. coli SecA ATPase Inhibitors; assay type: functional; conditions: 30 µM
[2] = target: T1, Ubiquitin-activating enzyme e1, putative (Leishmania donovani (strain BPK282A1)) (UniProt E9BSI1); assay: Leishmania donovani Ubiquitin Activating Enzyme (LdE1); assay type: functional; conditions: 30 µM
T1 sequence (whole entry): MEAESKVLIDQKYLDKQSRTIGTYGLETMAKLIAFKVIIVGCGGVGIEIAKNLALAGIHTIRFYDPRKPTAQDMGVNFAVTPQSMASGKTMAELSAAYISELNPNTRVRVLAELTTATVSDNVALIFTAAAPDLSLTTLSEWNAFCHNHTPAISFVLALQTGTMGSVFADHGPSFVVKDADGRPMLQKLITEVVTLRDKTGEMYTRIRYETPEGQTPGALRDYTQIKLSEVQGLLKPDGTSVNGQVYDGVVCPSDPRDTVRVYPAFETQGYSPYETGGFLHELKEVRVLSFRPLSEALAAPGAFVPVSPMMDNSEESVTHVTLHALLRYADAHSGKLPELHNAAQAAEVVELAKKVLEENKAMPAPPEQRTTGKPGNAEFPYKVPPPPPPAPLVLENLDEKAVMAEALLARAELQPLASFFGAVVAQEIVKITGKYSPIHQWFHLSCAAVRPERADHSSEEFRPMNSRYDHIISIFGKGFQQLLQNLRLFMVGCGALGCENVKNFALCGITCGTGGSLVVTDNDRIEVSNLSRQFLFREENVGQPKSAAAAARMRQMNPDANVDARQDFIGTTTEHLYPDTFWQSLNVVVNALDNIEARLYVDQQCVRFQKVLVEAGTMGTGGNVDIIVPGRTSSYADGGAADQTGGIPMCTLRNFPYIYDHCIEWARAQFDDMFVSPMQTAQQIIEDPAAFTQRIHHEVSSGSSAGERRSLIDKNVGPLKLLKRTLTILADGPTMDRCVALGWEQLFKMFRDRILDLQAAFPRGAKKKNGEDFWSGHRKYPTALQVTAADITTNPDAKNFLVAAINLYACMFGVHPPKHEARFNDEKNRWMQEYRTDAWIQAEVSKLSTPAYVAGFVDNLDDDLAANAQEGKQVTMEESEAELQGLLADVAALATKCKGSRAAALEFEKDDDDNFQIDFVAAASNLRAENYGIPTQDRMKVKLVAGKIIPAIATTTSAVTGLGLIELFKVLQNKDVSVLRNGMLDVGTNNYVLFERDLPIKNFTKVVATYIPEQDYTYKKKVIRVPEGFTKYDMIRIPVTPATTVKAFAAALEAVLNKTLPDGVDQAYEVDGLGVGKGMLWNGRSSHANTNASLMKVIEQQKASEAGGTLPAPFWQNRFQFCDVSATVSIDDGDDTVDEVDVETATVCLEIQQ

[3] = target: AMP-activated protein kinase, AMPK (Homo sapiens) (UniProt P54646+O43741+P54619+Q9UGJ0+Q9Y478+Q13131+Q9UGI9); assay: AMP-dependent Kinase enzyme assay. An in vitro enzyme assay that detects ADP turnover that is directly proportional to AMPK activity. This uses naive AMPK that is activated during the assay with MK-8722; assay type: functional; conditions: 30 µM
[4] = target: Sialic acid-binding Ig-like lectin 9 (Homo sapiens) (UniProt Q9Y336); assay: Hs-Siglec9 ALPHAscreen SOP 20170721; conditions: 10 µM
Sialic acid-binding Ig-like lectin 9 (Homo sapiens), sequence (Q9Y336 whole entry): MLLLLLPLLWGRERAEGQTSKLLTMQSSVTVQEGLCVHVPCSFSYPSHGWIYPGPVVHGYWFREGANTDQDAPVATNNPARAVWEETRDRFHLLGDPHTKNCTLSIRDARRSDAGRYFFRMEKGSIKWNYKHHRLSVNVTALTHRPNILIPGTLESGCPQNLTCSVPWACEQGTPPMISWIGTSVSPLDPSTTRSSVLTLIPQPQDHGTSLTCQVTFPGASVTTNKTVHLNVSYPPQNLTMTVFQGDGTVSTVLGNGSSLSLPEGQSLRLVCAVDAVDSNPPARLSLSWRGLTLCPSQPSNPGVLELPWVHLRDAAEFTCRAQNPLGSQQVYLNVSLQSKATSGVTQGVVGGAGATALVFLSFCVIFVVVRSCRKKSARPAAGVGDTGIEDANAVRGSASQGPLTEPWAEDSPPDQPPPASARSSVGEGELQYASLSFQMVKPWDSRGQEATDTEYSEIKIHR

Trypanosoma cruzi = assay: Trypanosoma cruzi phosphomannomutase and mannose-1-phosphate guanylyltransferase assay; assay type: functional; conditions: 10 µM
[5] = target: T2, Arginase-2, mitochondrial (Homo sapiens) (UniProt P78540); assay: in vitro enzyme assay to detect the production of urea directly proportional to the activity of Arginase II; assay type: functional; conditions: 33.3 µM; note: in the data most compounds retested in dose-response had high values
T2 sequence (whole entry): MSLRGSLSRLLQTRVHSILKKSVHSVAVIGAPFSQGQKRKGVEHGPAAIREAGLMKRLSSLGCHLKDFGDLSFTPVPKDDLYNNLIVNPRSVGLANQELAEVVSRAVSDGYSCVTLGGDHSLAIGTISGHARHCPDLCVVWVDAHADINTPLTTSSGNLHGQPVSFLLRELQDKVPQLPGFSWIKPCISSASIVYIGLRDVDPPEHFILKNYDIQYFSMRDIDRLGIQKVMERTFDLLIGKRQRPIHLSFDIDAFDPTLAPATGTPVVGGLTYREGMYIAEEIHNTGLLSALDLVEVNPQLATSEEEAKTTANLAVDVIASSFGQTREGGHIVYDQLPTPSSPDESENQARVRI

[6] = target: T3, Proteasome subunit beta (Trypanosoma cruzi) (UniProt O96673); assay: Trypanosoma cruzi proteasome chymotrypsin-like activity (TcProtChymo) assay.; note: in the data most compounds retested in dose-response had high values; assay type: functional; conditions: 9.37 µM
T3 sequence (whole entry): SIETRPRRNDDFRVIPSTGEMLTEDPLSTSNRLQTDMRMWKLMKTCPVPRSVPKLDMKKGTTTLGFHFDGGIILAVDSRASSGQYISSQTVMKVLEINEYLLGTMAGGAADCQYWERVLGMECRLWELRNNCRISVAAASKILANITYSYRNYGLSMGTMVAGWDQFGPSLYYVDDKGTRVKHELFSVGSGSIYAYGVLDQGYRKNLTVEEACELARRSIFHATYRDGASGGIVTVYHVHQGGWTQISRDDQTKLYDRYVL

Homo sapiens = organism: Homo sapiens; assay: To identify inhibition of the IFN signalling (Jak-Stat) pathway via expression of an eGFP reporter gene under the control of an IFN-stimulated response element (ISRE) containing MxA promoter.; assay type: functional; conditions: 30 µM
[7] = target: T4, Tyrosyl-tRNA synthetase, putative (Trypanosoma cruzi (strain CL Brener)) (UniProt Q4DSP6); assay: Trypanosoma cruzi tyrosyl tRNA synthetase (TcYRS) _High Tyrosine SOP; assay type: functional; conditions: 30 µM; note: in the data most compounds retested in dose-response had high values
T4 sequence (whole entry): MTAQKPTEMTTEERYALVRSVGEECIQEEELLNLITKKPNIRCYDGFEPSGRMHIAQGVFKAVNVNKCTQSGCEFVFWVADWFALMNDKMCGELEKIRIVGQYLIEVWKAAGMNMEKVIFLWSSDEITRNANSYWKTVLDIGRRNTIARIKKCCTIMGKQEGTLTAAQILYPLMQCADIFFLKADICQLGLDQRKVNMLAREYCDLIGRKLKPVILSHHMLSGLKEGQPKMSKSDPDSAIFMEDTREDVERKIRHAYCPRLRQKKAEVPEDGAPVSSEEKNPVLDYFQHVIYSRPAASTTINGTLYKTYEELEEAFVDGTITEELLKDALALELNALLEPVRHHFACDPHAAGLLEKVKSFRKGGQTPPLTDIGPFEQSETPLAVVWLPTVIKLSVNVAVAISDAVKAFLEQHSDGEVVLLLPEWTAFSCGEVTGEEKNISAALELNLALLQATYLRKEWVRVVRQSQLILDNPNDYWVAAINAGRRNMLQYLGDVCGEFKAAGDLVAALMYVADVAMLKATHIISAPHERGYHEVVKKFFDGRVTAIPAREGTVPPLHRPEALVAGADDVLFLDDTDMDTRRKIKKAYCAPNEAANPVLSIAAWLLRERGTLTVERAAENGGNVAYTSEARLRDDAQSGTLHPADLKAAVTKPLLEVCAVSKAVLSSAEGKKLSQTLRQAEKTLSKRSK

[8] = target: T4, Tyrosyl-tRNA synthetase, putative (Trypanosoma cruzi (strain CL Brener)); assay: Trypanosoma cruzi tyrosyl tRNA synthetase (TcYRS) SOP; assay type: functional; conditions: 30 µM
[9] = target: Chromo domain-containing protein 1 (Saccharomyces cerevisiae (strain ATCC 204508 / S288c) (Baker's yeast)) (UniProt P32657); assay: ScCHD-1 Enzyme Inhibition Assay; assay type: functional; conditions: 30 µM; note: in the data most compounds retested in dose-response had high values
Chromo domain-containing protein 1 (Saccharomyces cerevisiae (strain ATCC 204508 / S288c) (Baker's yeast)), sequence (P32657 whole entry, the tested form may be a part): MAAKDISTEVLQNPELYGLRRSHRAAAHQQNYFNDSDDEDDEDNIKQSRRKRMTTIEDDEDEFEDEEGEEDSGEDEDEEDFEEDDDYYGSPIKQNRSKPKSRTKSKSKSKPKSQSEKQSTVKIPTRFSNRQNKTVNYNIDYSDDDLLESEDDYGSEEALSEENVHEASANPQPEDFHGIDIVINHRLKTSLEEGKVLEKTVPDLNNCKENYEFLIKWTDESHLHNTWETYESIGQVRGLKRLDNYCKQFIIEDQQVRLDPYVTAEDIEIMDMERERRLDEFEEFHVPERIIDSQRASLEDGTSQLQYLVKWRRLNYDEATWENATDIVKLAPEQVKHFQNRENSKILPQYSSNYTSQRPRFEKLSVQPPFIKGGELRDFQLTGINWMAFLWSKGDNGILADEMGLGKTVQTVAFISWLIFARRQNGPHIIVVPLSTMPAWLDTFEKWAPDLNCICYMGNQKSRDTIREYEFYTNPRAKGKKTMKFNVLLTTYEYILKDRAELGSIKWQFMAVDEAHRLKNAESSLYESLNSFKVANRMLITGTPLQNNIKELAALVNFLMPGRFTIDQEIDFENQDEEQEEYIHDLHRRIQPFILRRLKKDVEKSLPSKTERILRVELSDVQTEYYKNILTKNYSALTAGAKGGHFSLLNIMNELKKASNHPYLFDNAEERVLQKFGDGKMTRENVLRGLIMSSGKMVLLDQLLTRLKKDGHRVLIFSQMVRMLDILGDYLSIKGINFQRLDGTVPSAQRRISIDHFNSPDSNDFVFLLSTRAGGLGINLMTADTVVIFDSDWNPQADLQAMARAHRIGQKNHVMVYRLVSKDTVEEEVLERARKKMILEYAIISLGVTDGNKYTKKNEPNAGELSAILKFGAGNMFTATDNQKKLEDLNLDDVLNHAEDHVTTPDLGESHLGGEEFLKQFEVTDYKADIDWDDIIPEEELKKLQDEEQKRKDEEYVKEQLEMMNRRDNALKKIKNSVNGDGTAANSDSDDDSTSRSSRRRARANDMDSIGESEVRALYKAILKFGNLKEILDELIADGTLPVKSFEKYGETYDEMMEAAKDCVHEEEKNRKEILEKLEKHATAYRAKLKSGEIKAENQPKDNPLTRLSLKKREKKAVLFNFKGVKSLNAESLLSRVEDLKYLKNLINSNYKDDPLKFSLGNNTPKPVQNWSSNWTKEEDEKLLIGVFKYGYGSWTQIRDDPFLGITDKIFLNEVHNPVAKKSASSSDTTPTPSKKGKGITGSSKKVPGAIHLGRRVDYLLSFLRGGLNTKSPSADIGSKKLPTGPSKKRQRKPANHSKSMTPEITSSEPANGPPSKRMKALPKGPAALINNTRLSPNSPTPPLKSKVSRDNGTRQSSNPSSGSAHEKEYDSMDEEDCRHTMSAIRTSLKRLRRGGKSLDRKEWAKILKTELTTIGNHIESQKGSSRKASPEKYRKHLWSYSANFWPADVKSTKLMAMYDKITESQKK

Protein translocase subunit SecA (Escherichia coli (strain K12)), sequence (P10408 whole entry): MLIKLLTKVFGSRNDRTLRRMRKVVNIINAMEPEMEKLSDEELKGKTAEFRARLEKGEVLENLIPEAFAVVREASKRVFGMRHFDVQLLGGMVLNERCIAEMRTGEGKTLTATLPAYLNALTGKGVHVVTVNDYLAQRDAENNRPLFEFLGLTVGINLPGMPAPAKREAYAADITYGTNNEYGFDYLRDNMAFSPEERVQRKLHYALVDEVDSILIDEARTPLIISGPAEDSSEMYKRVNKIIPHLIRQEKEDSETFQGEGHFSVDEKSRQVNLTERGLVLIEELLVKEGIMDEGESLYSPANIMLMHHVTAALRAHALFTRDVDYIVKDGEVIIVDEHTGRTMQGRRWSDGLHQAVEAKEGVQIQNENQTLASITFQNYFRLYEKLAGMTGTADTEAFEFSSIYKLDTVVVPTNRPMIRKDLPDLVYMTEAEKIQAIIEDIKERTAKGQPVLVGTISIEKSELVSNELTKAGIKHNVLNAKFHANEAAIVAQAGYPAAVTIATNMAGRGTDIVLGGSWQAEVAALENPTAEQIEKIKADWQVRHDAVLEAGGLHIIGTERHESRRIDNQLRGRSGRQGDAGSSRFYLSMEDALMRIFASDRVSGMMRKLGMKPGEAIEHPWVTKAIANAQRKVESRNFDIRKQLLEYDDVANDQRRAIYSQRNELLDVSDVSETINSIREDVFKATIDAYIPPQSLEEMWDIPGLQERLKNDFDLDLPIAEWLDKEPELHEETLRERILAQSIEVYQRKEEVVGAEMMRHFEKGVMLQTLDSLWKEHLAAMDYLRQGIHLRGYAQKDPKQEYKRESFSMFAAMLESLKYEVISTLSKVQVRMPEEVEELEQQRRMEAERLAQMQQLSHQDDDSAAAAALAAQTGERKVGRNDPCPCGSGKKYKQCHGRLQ

Structure (SMILES)	Percent Effect [1] [%]	Percent Effect [2] [%]	Percent Effect [3] [%]	Percent Effect [4] [%]	Percent Effect (Trypanosoma cruzi) [%]	Percent Effect [5] [%]	Percent Effect [6] [%]	Percent Effect (Homo sapiens) [%]	Percent Effect [7] [%]	Percent Effect [8] [%]	Percent Effect [9] [%]
CCc1c(C(=O)N2CCCN(C(C)=O)CC2)cnn1C(C)(C)C	-5.01	23.7	-6.43	9.75	3.27	1.08	6.68	-2.15	7.39	25.9	-9.24
COc1cccc(CN2CCC(c3cc(O)nc(C)n3)C2)c1 (configuration not stated)	-3.18	12.2	6.93	3.66	2.37	-3.02	11.7	29.9	6.45	14.3	-5.62
Cc1ccc(CNC(c2ccccc2)c2nccn2C)cc1C (configuration not stated)	-0.655	18.9	-5.59	9.13	2.32	-0.554	8.08	30.7	10.9	25.6	-5.06
CC(C)NC(=O)c1ccc2c(c1)nc1n2CCN(c2ccccc2)C1	-1.74	-17.3	16.6	5.54	-1.97	-9.68	15.3	-10.5	26.5	33.3	-10.5
CCOc1ccc(CNCCCn2ccnc2)cc1Br	-0.283	12	-3.14	3.52	-3.34	-6.51	12.8	9.57	6.35	10.3	-10.4
O=C(Cn1ccc2ccccc21)NCc1ccc(C(=O)O)cc1	-5.35	2.63	10.1	1.77	-1.85	0	15.8	-18.3	-1.06	10.4	-0.974
Cc1cc2nc(SCC(=O)N3CCCC3)n(-c3ccccc3)c(=O)c2[nH]1	-2.59	2.63	7.28	-3.44	-3.02	9.47	19.6	-5.99	6.38	2.6	-5.49
CC(C)NC(=O)c1sccc1N(C)S(=O)(=O)c1ccc(Cl)cc1	2.02	7.89	10.6	-13	-7.5	11.8	13.1	22.6	-2.13	0	-5.6
CN(C(=O)c1ccccc1Cl)C1CCN(c2ccccn2)CC1	-6.46	23.4	-2.17	-1.36	6.95	-2.32	12.7	9.9	7.62	23.5	-2.92
Cc1nn(C)c(C)c1NC(=O)CN1CCc2c(nc(C(C)C)n2C)C1	-0.874	8.11	-7.75	18.4	7.34	12.9	7.93	22.8	5.82	14.6	-2.17
Cn1ccc(-c2cc(C(=O)N3CCOCC3)c3ccccn23)n1	1.94	10.8	19.9	17.5	-8.5	2.87	12.7	35.5	-4.32	2.56	-7.76
CC(C)C(NC(=O)NCC1(CO)CC1)c1nnc2n1CCC2 (configuration not stated)	-7.18	13.5	2.82	15.2	2.54	4.58	11.2	10.4	7.92	11	-9.98
Cc1ccc(C(=O)N2CCSCC2)cc1NC(=O)Cn1cncn1	-4.05	16.4	-5.58	10.2	7.74	-7.98	17.6	-4.75	6.25	18.5	-7.01
Cn1cc(N2CCC(NC(=O)c3c(F)cccc3F)C2=O)cn1 (configuration not stated)	-7.01	-2.7	0.96	-8.23	-1.66	-0.744	0.258	-14.2	0	1.24	0.00639
CCCn1nc2c(cc1=O)CN(CCCS(N)(=O)=O)CC2	-1.13	0	-142	6.58	-3.3	6.01	12.1	-3.47	-1.48	-8.64	-2.91
O=C(CO)N1CCC(c2cncc(-c3cccc(Cl)c3)n2)CC1	-2.26	-2.67	27.8	-7.86	8.27	138	15.9	6.85	11.7	16.7	-5.15
O=C(c1cccnc1)N1CC[C@H](OCC2CC2)[C@@H]1Cc1cccnc1	-0.924	13.3	5.44	-0.245	-4.44	-43.2	2.73	-15.6	1.04	-10	-6.48
COc1c(C)cnc(CSc2nnc(C)s2)c1C	-4.15	5.33	-1.7	12.8	6.33	8.33	4.53	6.59	1.64	6.17	-14.7
COCCO[C@@H]1C[C@H]2CN(C(=O)c3cnccn3)CCN2C1	-2.84	5.33	-0.698	4.55	-0.965	-39.6	4.79	-8.37	0	-15	-3.81
CCc1n[nH]c(C2CN(C(=O)Cn3ccccc3=O)CCO2)n1 (configuration not stated)	0.155	16.5	-10.9	-3.88	0.718	6.67	17.1	2.18	3.12	12.7	-24.2
CNS(=O)(=O)c1ccc(C(=O)NCCNc2ncccn2)cc1	-3.65	10.5	-2.1	-1.6	-2.52	-1.08	7.36	-4.68	6.4	23.5	-3.3
CN1CCCC1CNC(=O)CCCOc1ccc(F)cc1 (configuration not stated)	-1.24	0	7.48	11.7	4.7	-3.83	0.835	-4.13	4.41	7.32	-3.92
